The supplement of paper PMC10646978
± gives the standard deviation.

Experiments:
Conditions in all cases: modulator concentration 10 µM
[1] = system: RAW-Dual (murine macrophage reporter line); assay: NF-kB reporter (SEAP) activity fold change vs agonist alone; higher = enhanced NF-kB activity
Procedure, shortened: (§1)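 In 384-well plates holding 50 000 RAW-Dual murine macrophage reporter cells per well, compound at 10 μM final was pre-incubated for 1 hour at 37 °C, after which a PRR agonist was added overnight. Supernatant SEAP read with QUANTI-Blue at 620 nm absorbance reported NF-κB, and Lucia luciferase read with QUANTI-Luc luminescence reported IRF. Fold change values come from dividing each reporter signal by the mean of agonist-only control wells on the same plate, averaged over replicate plates with propagated errors.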

[2] = system: RAW-Dual (murine macrophage reporter line); assay: IRF reporter (Lucia luciferase) activity fold change vs agonist alone; higher = enhanced IRF activity
Procedure, shortened: as §1

[3] = system: RAW-Dual (murine macrophage reporter line); assay: viability score (confluency relative to resting cells, overnight) (fraction); higher = more viable, active = viable (0.7 or more)
Procedure, shortened: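 Compound was added at a final 10 μM to RAW-Dual macrophages in 384-well plates and left overnight. Confluency was imaged with IncuCyte, and two masks were generated in IncuCyte software over all imaged wells. Each viability score is confluency relative to resting cells, and a compound met the cutoff only when both masks were above 70% of resting cells.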

[4] = agonist: CpG ODN 1826 0.5 ug/mL

| Compound | NF-kB reporter [1, 4] | NF-kB reporter ([1]; agonist: LPS 0.1 ug/mL) | NF-kB reporter ([1]; agonist: MPLA […]) | IRF reporter ([2]; agonist: 3'3'-cGAMP 10 ug/mL) | IRF reporter ([2]; agonist: LPS 0.1 ug/mL) | IRF reporter ([2]; agonist: MPLA […]) | viability score [3] |
| --- | --- | --- | --- | --- | --- | --- | --- |
| CC1(C)OC[C@@H](COC(=O)CCc2ccc(OC[C@@H](O)CNCCNC(=O)N3CCOCC3)cc2)O1.Cl | 1.05 ± 0.079 | 0.966 ± 0.072 | 0.987 ± 0.023 | 0.985 ± 0.098 | 0.97 ± 0.11 | 0.832 ± 0.2 | 1 (active) |
| CCOCCn1c(C2CCN(CCc3ccc(C(C)(C)C(=O)O)cc3)CC2)nc2ccccc21 | 1.29 ± 0.34 | 0.976 ± 0.065 | 1 ± 0.098 | 0.925 ± 0.034 | 1.08 ± 0.13 | 1.04 ± 0.13 | 0.521 (inactive) |
| CCN1CCN(CC(O)COc2ccc(C(C)(C)C)cc2C(C)(C)C)CC1.Cl.Cl (stereo not drawn) | 0.72 ± 0.12 | 0.999 ± 0.08 | 2.1 ± 0.29 | 0.96 ± 0.052 | 1.24 ± 0.14 | 2.24 ± 0.24 | 0.25 (inactive) |
| Cn1ncc(Cl)c1-c1cc(C(=O)N[C@H](CN)Cc2cccc(F)c2)sc1Cl | 0.833 ± 0.2 | 1.54 ± 0.11 | 1.64 ± 0.17 | 0.69 ± 0.026 | 1.55 ± 0.21 | 1.79 ± 0.33 | 0.647 (inactive) |
| CN(Cc1cnc2nc(N)nc(N)c2n1)c1ccc(C(=O)NC(CCC(=O)O)C(=O)O)cc1 (stereo not drawn) [Prestw-373] | 0.987 ± 0.24 | 0.701 ± 0.04 | 0.87 ± 0.072 | 0.614 ± 0.037 | 1.16 ± 0.19 | 1.01 ± 0.13 | 0.791 (active) |
| COCCOC(=O)C1=C(C)NC(C)=C(C(=O)OCC=Cc2ccccc2)C1c1cccc([N+](=O)[O-])c1 (stereo not drawn) | 0.586 ± 0.052 | 0.539 ± 0.074 | 1.07 ± 0.068 | 0.548 ± 0.035 | 1.06 ± 0.035 | 2.1 ± 0.43 | 0.989 (active) |
| CC(C)Oc1ccc(C(=O)N2CCC(c3ccccc3)S(=O)(=O)CC2)cc1 (stereo not drawn) | 0.906 ± 0.061 | 1.07 ± 0.098 | 0.876 ± 0.049 | 0.928 ± 0.049 | 1.13 ± 0.069 | 1.09 ± 0.092 | 0.992 (active) |
| C=CCNC(=O)CN(Cc1ccccc1)S(=O)(=O)c1ccc(OC)c(OC)c1 | 0.684 ± 0.4 | 0.886 ± 0.078 | 0.946 ± 0.089 | 0.916 ± 0.029 | 1.11 ± 0.14 | 1.13 ± 0.17 | 1.04 (active) |
| O=C(CCCCCN1C(=O)c2cccc3cccc(c23)C1=O)NCCO | 0.954 ± 0.082 | 1.01 ± 0.082 | 0.872 ± 0.074 | 0.886 ± 0.036 | 1.29 ± 0.086 | 1.19 ± 0.14 | 1 (active) |
| NC(=O)c1ccccc1O | 1.18 ± 0.28 | 1.01 ± 0.051 | 0.978 ± 0.085 | 0.945 ± 0.032 | 1.23 ± 0.14 | 1.19 ± 0.16 | 0.993 (active) |
| Oc1nc[nH]n1 | 1.05 ± 0.087 | 0.927 ± 0.067 | 1.02 ± 0.022 | 1 ± 0.06 | 0.923 ± 0.04 | 0.838 ± 0.074 | 1 (active) |
| O=C(CCCC(=O)Nc1ccc(Cl)c(Cl)c1)Nc1ccc(Cl)c(Cl)c1 | 0.964 ± 0.076 | 1.02 ± 0.062 | 0.914 ± 0.068 | 0.963 ± 0.029 | 1.41 ± 0.13 | 1.13 ± 0.14 | 1.01 (active) |
| CC(C(=O)O)c1ccc2c(c1)[nH]c1ccc(Cl)cc12 (stereo not drawn) | 0.96 ± 0.15 | 1.13 ± 0.24 | 0.879 ± 0.064 | 0.937 ± 0.054 | 1.19 ± 0.2 | 1.05 ± 0.16 | 1 (active) |
| CSc1nc2cc(Oc3cccc(Cl)c3Cl)c(Cl)cc2[nH]1 | 0.416 ± 0.14 | 0.771 ± 0.084 | 0.63 ± 0.037 | 0.831 ± 0.025 | 1.41 ± 0.26 | 1.34 ± 0.21 | 0.921 (active) |
